# Source: PubChem BioAssay (National Center for Advancing Translational Sciences (NCATS))
# Hits are enriched below; roughly 19% of the tested compounds scored in any of these assays.
# TDP1 cell CPT – growth inhibition of DT40 Tdp1-/-;hTDP1 cells with camptothecin (screen for TDP1 inhibitors); chicken DT40 Tdp1-/-;hTDP1 cells + 20 nM CPT, ATP luminescence, 48 h; Potency, µM (doses to about 46.2 µM), inactives show at the top dose activity change, negative = growth inhibition, usual class: inhibitors; actives 12% (n = 420,000); AID 686979; note: potency is the fitted concentration of half-maximal effect; % is set by controls: 0 for no effect and ±100 for the full control effect; nearly all actives have a fitted effect of over 55% in size
#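 Chicken DT40 Tdp1-/- cells complemented with human TDP1, 400 cells/well, exposed to compounds plus 20 nM camptothecin for at least 48 h at 37 C; viability read as ATP content by CellTiter-Glo luminescence.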
# BCR signal inh – chronic active BCR signaling inhibition; AID 493014; ABC-DLBCL IkBa-CBG/CBR reporter, luminescence ratio, 4 h; Potency, µM (doses to about 46.1 µM), inactives show top-dose activity change, negative = inhibition, usual class: inhibitors; actives 0.05% (n = 340,000); active = well fitted inhibition curve with a large enough effect in the signal ratio, with a control signal flat, not every such curve was filed as active; inconclusive = small, poorly fitted or top-dose-only effect, or effect the other way, or a change in a side signal; the % refers to the signal ratio;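 note: potency is the fitted concentration of half-maximal effect; plate controls were basal doxycycline-induced cells for no effect and cells given 10 µM MG132 for full effect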
#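 TMD8 human ABC-DLBCL cells with doxycycline-inducible IκBα–green luciferase fusion and unfused red luciferase, in 0.5% FBS medium; compounds up to 46 uM, 4 h at 37C. Green/red luminescence ratio, filter-overlap corrected, fitted to concentration-response curves.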
# IL1B secr inh – inhibitors of inflammasome signaling (IL-1 beta secretion). THP-1 LPS/ATP IL-1B secretion, AlphaLISA, 16 h; stronger effect = lower value. activity change, % at 57.5 µM. actives 4.7% (n = 360,000); in the data active = activity change below about -50%; inconclusive = mostly about -30% to -49%; note: % is set by controls: 0 for no effect and ±100 for the full control effect
#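 THP-1 cells pretreated 1 hr with compounds (up to 57.5 uM final), then stimulated with LPS (250 ng/mL final) plus ATP (1.25 mM final); secreted IL-1B measured by AlphaLISA after 16 hr, decreased signal indicating inhibition.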
# DT40 TDP1 no CPT – qHTS for Inhibitors of human tyrosyl-DNA phosphodiesterase 1 (TDP1): qHTS in cells in absence of CPT; DT40 Tdp1-/- hTDP1 cells, no CPT, ATP luminescence, 48 h; Potency, µM (titrated, usually from 46.2 µM), for the others: at the highest dose activity change, negative = growth inhibition, hits mostly inhibitors; actives 15% (n = 420,000); note: potency is the fitted concentration of half-maximal effect; % is set by controls: 0 for no effect and ±100 for the full control effect; nearly all actives have a fitted effect of over 55% in size
#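 Stably hTDP1-transfected Tdp1-null chicken DT40 cells were treated with library compounds minus camptothecin and grown for at least 48 hr at 37 °C, after which cellular ATP was quantified by luminescence.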
# SW480 rerep – DNA re-replication induction in SW480 cells; SW480 DNA re-replication, Hoechst DNA content imaging, 48 h; Potency, µM (highest dose often 46.1 µM), without a hit: top-dose re-replication activation, hits mostly activators; actives 1.8% (n = 340,000); note: potency is the fitted concentration of half-maximal effect; % of control where 0% means no effect; nearly all actives have a fitted effect of over 55% in size
#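 Compounds, transferred as 23 nL by pin tool, were incubated with cells for 48 hr; DNA content per nucleus was then quantified by Hoechst staining and fluorescence plate imaging.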
# MCF10A rerep – inducers of DNA re-replication in MCF 10A breast cells; MCF 10A DNA re-replication, Hoechst nuclear intensity, 48 h; Potency, µM (titrated, usually from 46.1 µM), for inactives: at the top dose activity, positive = re-replication, hits mostly activators; actives 2.9% (n = 350,000); note: potency is the fitted concentration of half-maximal effect; % of control where 0% means no effect; nearly all actives have a fitted effect of over 50% in size
# Starred values were filed as active, the others as inactive; ? = inconclusive; nt = no result given; [ ] = another dose, or the depositor's remark. Unless noted, calls come from the whole dose curve; as a rule, active = well fitted curve in the direction sought with a large enough effect; inconclusive = small, poorly fitted or top-dose-only effect, or another doubt; inactive = no such curve, though single readings can be large; an effect the other way counts as inactive or inconclusive.
SMILES,TDP1 cell CPT,BCR signal inh,IL1B secr inh,DT40 TDP1 no CPT,SW480 rerep,MCF10A rerep
CC(C)C[C@H]1CN=C(Nc2ccccc2)N1CCCCc1ccccc1,26µM*,?,-11,?,-2%,0%
Cc1cc(-c2nc3ncccc3o2)ccc1NC(=O)COc1cc(C)c(Cl)c(C)c1,-5%,nt,nt,2%,nt,nt
CC1=CC(C)C2(COC(c3ccc[n+](C)c3)OC2)C(C)C1 (stereo not given),5.8µM*,-7%,36,3.7µM*,6%,?
COc1cc(C2CC(=O)Nc3cc4c(cc32)OCO4)cc(OC)c1O (stereo not given),3%,nt,nt,?,nt,nt
COc1cc(/C=N/NC(=O)c2cccc3ccccc23)cc(OC)c1OC,-7%,-6%,78,?,18%,0%
COc1ccc2c(c1)-c1nc(-n3ncc(C(=O)NCc4cccnc4)c3C3CC3)ncc1CC2,-6%[9.04 µM],nt,nt,23µM*,nt,nt
CCc1ccc(NC(=O)Cn2c(=O)n(CCC(=O)N3CCc4ccccc4C3)c(=O)c3ccccc32)cc1,-8%,nt,nt,1%,nt,nt
O=C(Cc1cccc(C(F)(F)F)c1)Nc1ccccc1,?,5%,-14,?,-1%,-4%
O=C(CC(=O)Nc1cccc(F)c1)Nc1cccc(F)c1,?,?,7,?,-10%,-6%
Cn1c(N)c(C(=O)CSc2nnc(-c3c[nH]c4ccccc34)n2C2CC2)c(=O)[nH]c1=O,-9%,?,24,1%,1%,4%
O=C1C=C(c2ccc(C(=O)O)cc2)C[C@@H](c2ccc(F)cc2)C1,-29%,-1%,37,-10%,-2%,-9%
COc1cccc2sc(=NC(=O)CCS(=O)(=O)c3ccc(C)cc3)n(C)c12,?,4%,-8,21µM*,1%,3%
Cc1ccc2nc(COc3ccc(Cl)cc3)cc(=O)n2c1,-14%,?,-1,-27%,-12%,-2%
O=C(Nc1ccc([N+](=O)[O-])cc1)c1cn(-c2ccccc2)nc1-c1cc2ccccc2o1,8.2µM*,-5%,5,10µM*,-83%,-2%
O=C(Nc1cccc(Br)c1)Nc1nc2c(s1)CCCCCC2,7.3µM*,nt,nt,8.2µM*,nt,nt
CCc1nnc(NC(=O)c2oc3ccc(Br)cc3c2C)s1,8%,?,-17,?,-4%,21µM*
CCc1ccccc1NC(=O)Nc1cccc(F)c1,?,-16%,8,-21%,?,-11%
NC(=O)COC(=O)c1sc2ccccc2c1Cl,4%,8%,1,7%,-4%,1%
O=S(=O)(Nc1ccc(-c2nc3cccnc3s2)cc1)c1cccs1,-2%,9%,-9,-25%,5%,6.5µM*
CCc1nn2c(N3CCOCC3)cc(C)nc2c1-c1ccccc1,-10%,0%,9,-30%,0%,3%
O=C1c2ccccc2C(c2nnnn2Cc2ccccc2)N1C1CC1 (stereo not given),5%,nt,21,-7%,nt,nt
Cc1[nH]n(-c2ccccc2)c(=O)c1C=Nc1cccc2cccnc12,0.65µM*,20%,56,0.92µM*,?,9%
CC(=Cc1ccccc1)C(=O)c1ccccc1,?,nt,35,?,nt,nt
COc1ccc(/C=C/C(=O)Nc2c(C(=O)O)[nH]c3ccccc23)cc1OC,21µM*,?,34,?,0%,0%
O=c1c2c(nc3cc(-c4cccc(Cl)c4)[nH]n13)CCC2,?,?,20,?,11%,?
SMILES,TDP1 cell CPT,BCR signal inh,IL1B secr inh,DT40 TDP1 no CPT,SW480 rerep,MCF10A rerep
CN(c1ccccc1)S(=O)(=O)c1cccc(NC(=O)Nc2ccc(Cl)cc2C#N)c1,?,2%,-9,23µM*,3%,-1%
S=C(Nc1ccccc1)NC1CCN(Cc2ccccc2)CC1,-19%,1%,-27,?,-5%,2%
CCOc1ccc(N(CC(=O)Nc2cc(OC)cc(OC)c2)S(=O)(=O)c2c(C)[nH]c(=O)[nH]c2=O)cc1,1%,3%,25,12%,6%,-2%
COc1cccc(NC(=O)CSc2nc(C3CC3)nc3ccccc23)c1,1%,?,-12,-9%,4%,?
CCOC(=O)c1sc2nc(N3CCOCC3)c3c(c2c1N)CCCC3,?,5%,-4,-19%,1%,0%
Cc1cc(C)c2nc(N3CCCC(C(=O)NCCCN4CCOCC4)C3)sc2c1 (stereo not given),?,-27%,?,?,?,16%
O=C(CCCn1c(=O)c2cccn2c2cccnc21)NCCc1ccc(Cl)cc1,21µM*,4%,-27,23µM*,-28%,-1%
COc1cccc(C(=O)Oc2cc3c4c(c2)C(C)=CC(C)(C)N4C(=O)C3=O)c1,3.7µM*,-27%,29,3.7µM*,4.1µM*,?
Cc1cccc(C)c1NC(=O)CNC(=O)C(NC(=O)c1ccc(C(C)(C)C)cc1)C(C)C (stereo not given),?,?,-6,21µM*,11%,-7%
CC(C)(Cc1ccc(O)cc1)NC(=O)CC(=O)N/N=C/c1ccc(Cl)cc1,?,-7%,-4,18µM*,?,13µM*
CCNC(=O)CC1C(=O)N(c2ccc(C)cc2)C(=O)N1Cc1ccc(C)cc1 (stereo not given),-6%,nt,nt,3%,nt,nt
Cc1c(CN2CCC(CO)(Cc3cccc(C(F)(F)F)c3)CC2)c2ccccc2n1C,23µM*,?,-94*,16µM*,?,?
CCN(c1ccccc1)S(=O)(=O)c1ccc(NCC2COc3ccccc3O2)nc1 (stereo not given),26µM*,9%,?,?,?,?
N=c1n(CC(=O)c2ccc([N+](=O)[O-])cc2)c2ccccc2n1Cc1ccc(Cl)cc1,2.9µM*,32%,-28,5.2µM*,-1%,-12%
CCCCCCCCCCCCCCCCn1cc[n+](C)c1,0.46µM*,-12%,-96*,0.46µM*,?,21µM*
